# Assay results taken from the supplement of paper PMC8728848.
# This is one part of a sample in which the strongest signals are shown more often than they occur.
# B1: Gs78B-bfa-542-29-542 (Bacteroides fragilis) (protein)
# chain: SEDINRNPLLPTKEDEKMDGVIYGAYLPNLEKSVIPIGTASESTEPVNRYQIGVNLAGDAWAGYMSPRDNKFNGSKNFTNYFMYENWVNYVYSFMVTDVYSPWMQIKRISQDEGTRNDEIYALAQIIKIAALHRTTDMFGPIPYSQVGKGSFKVAYDSQESVYRSFLKELEEAVQTLDDYSNKSKEVLPAFDIVYNGDVNKWMRFANSLMLRLAIRVRFADAGLAKEYAEKAVKHPAGLINSKELAAQMGKGAGLQMKNPLKVINEEYNDTRMGATIYSYLAGYNDARAAVYFVKNNGFKAVRCGIAKSGDAYNGFTRPNVHEDDPLYWMKASEVCFLKAEGALAGFDMGGSAGDFYNAGIRMSFSENGLDNSSAETYLKDSTRKPANYTDTSNGELSANAPSSITIRWENGATEEEKLERIITQKYLAIFPNGQEAWTEWRRTGYPRQIVVAENKTNSAVLIGNGYDLGGVRRLPYPRTEYEQNGENLHNAISQYLGGVDNAATKVWWDKKSK
# Legend:
# Experiment in all cases: glycan array binding signal (z-score within array); higher = stronger binding
# Conditions in all cases: glycan notation: IUPAC condensed, linker removed
# GalNAc3S(b1-4)GlcNAc3S = target: GalNAc3S(b1-4)GlcNAc3S
# Procedure, shortened: (§1)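 The Consortium for Functional Glycomics database supplied 3228 glycan arrays, of which those lacking an available protein sequence were dropped. The binding signal, a within-array Z-score, was averaged across arrays of the same protein sequence and across linkers. Negative scores can be read as non-binding.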
# GalNAc6S(b1-4)GlcNAc = target: GalNAc6S(b1-4)GlcNAc
# Procedure, shortened: as §1
# Glc(b1-6)Glc = target: Glc(b1-6)Glc
# Procedure, shortened: as §1
# GlcA(b1-6)Gal = target: GlcA(b1-6)Gal
# Procedure, shortened: as §1
# [1] = target: GlcNAc(a1-4)Gal(b1-4)GlcNAc(b1-3)Gal(b1-4)GlcNAc
# Procedure, shortened: as §1
# [2] = target: GlcNAc(b1-2)[GlcNAc(b1-4)]Man(a1-3)[GlcNAc(b1-4)][GlcNAc(b1-2)Man(a1-6)]Man(b1-4)GlcNAc(b1-4)GlcNAc
# Procedure, shortened: as §1
# [3] = target: GlcNAc(b1-2)[GlcNAc(b1-6)]Man(a1-6)[GlcNAc(b1-4)][GlcNAc(b1-2)Man(a1-3)]Man(b1-4)GlcNAc(b1-4)GlcNAc
# Procedure, shortened: as §1
# [4] = target: GlcNAc(b1-3)Gal(b1-3)GalNAc
# Procedure, shortened: as §1
# [5] = target: GlcNAc(b1-3)Gal(b1-4)GlcNAc(b1-2)Man(a1-3)[GlcNAc(b1-3)Gal(b1-4)GlcNAc(b1-2)Man(a1-6)]Man(b1-4)GlcNAc(b1-4)GlcNAc
# Procedure, shortened: as §1
# [6] = target: GlcNAc(b1-4)Gal(b1-4)GlcNAc
# Procedure, shortened: as §1
# GlcNAc(b1-6)GalNAc = target: GlcNAc(b1-6)GalNAc
# Procedure, shortened: as §1
# Kdn(a2-3)Gal(b1-4)GlcNAc = target: Kdn(a2-3)Gal(b1-4)GlcNAc
# Procedure, shortened: as §1
# [7] = target: Man(a1-2)Man(a1-6)[Man(a1-3)]Man(a1-6)[Man(a1-2)Man(a1-2)Man(a1-3)]Man
# Procedure, shortened: as §1
# [8] = target: Man(a1-3)[Man(a1-6)]Man(a1-6)[Man(a1-2)Man(a1-3)]Man(b1-4)GlcNAc(b1-4)GlcNAc
# Procedure, shortened: as §1
# [9] = target: Neu5Ac(a2-3)Gal(b1-3)GlcNAc
# Procedure, shortened: as §1
# [10] = target: Neu5Ac(a2-3)Gal(b1-3)[Fuc(a1-4)]GlcNAc
# Procedure, shortened: as §1
# [11] = target: Neu5Ac(a2-3)Gal(b1-4)GlcNAc(b1-2)Man
# Procedure, shortened: as §1
# [12] = target: Neu5Ac(a2-3)Gal(b1-4)GlcNAc(b1-2)[Neu5Ac(a2-3)Gal(b1-4)GlcNAc(b1-6)]Man(a1-6)[Neu5Ac(a2-3)Gal(b1-4)GlcNAc(b1-2)Man(a1-3)]Man(b1-4)GlcNAc(b1-4)GlcNAc
# Procedure, shortened: as §1
# [13] = target: Neu5Ac(a2-3)Gal(b1-4)GlcNAc(b1-3)Gal(b1-4)GlcNAc(b1-3)Gal(b1-4)GlcNAc
# Procedure, shortened: as §1
# [14] = target: Neu5Ac(a2-3)Gal(b1-4)[Fuc(a1-3)]GlcNAc(b1-6)[Neu5Ac(a2-3)Gal(b1-3)]GalNAc
# Procedure, shortened: as §1
# Neu5Ac(a2-6)Gal(b1-4)Glc = target: Neu5Ac(a2-6)Gal(b1-4)Glc
# Procedure, shortened: as §1
# [15] = target: Neu5Ac(a2-6)Gal(b1-4)GlcNAc(b1-2)Man(a1-3)Man(b1-4)GlcNAc(b1-4)GlcNAc
# Procedure, shortened: as §1
# [16] = target: Neu5Ac(a2-6)Gal(b1-4)GlcNAc(b1-2)[Neu5Ac(a2-6)Gal(b1-4)GlcNAc(b1-6)]Man(a1-6)[Neu5Ac(a2-6)Gal(b1-4)GlcNAc(b1-2)Man(a1-3)][GlcNAc(b1-4)]Man(b1-4)GlcNAc(b1-4)GlcNAc
# Procedure, shortened: as §1
# [17] = target: Neu5Ac(a2-8)Neu5Ac(a2-3)Gal(b1-3)GalNAc(b1-4)[Neu5Ac(a2-8)Neu5Ac(a2-3)]Gal(b1-4)Glc
# Procedure, shortened: as §1
# [18] = target: Neu5Ac(a2-8)Neu5Ac(a2-8)Neu5Ac(a2-3)[Gal(b1-3)GalNAc(b1-4)]Gal(b1-4)Glc
# Procedure, shortened: as §1
# [19] = target: Neu5Ac(a2-8)Neu5Ac(a2-8)Neu5Ac(a2-8)Neu5Ac(a2-3)[GalNAc(b1-4)]Gal(b1-4)Glc
# Procedure, shortened: as §1
# [20] = target: Neu5Gc(a2-3)Gal(b1-4)[Fuc(a1-3)]GlcNAc
# Procedure, shortened: as §1
binder,measurement,setting,value
B1,glycan array binding signal (z-score),GalNAc3S(b1-4)GlcNAc3S,-0.813
same,glycan array binding signal (z-score),GalNAc6S(b1-4)GlcNAc,-0.336
same,glycan array binding signal (z-score),Glc(b1-6)Glc,-0.312
same,glycan array binding signal (z-score),GlcA(b1-6)Gal,2.77
same,glycan array binding signal (z-score),[1],-0.691
same,glycan array binding signal (z-score),[2],-0.838
same,glycan array binding signal (z-score),[3],-0.844
same,glycan array binding signal (z-score),[4],-0.48
same,glycan array binding signal (z-score),[5],-0.439
same,glycan array binding signal (z-score),[6],-0.828
same,glycan array binding signal (z-score),GlcNAc(b1-6)GalNAc,-0.233
same,glycan array binding signal (z-score),Kdn(a2-3)Gal(b1-4)GlcNAc,2.84
same,glycan array binding signal (z-score),[7],-0.844
same,glycan array binding signal (z-score),[8],3.49
same,glycan array binding signal (z-score),[9],-0.067
same,glycan array binding signal (z-score),[10],-0.793
same,glycan array binding signal (z-score),[11],2.92
same,glycan array binding signal (z-score),[12],0.079
same,glycan array binding signal (z-score),[13],-0.832
same,glycan array binding signal (z-score),[14],5.64
same,glycan array binding signal (z-score),Neu5Ac(a2-6)Gal(b1-4)Glc,-0.346
same,glycan array binding signal (z-score),[15],1.48
same,glycan array binding signal (z-score),[16],-0.454
same,glycan array binding signal (z-score),[17],0.648
same,glycan array binding signal (z-score),[18],-0.843
same,glycan array binding signal (z-score),[19],1.92
same,glycan array binding signal (z-score),[20],0.283
